According to the supplement of paper PMC11732987, “Enantioselective OTUD7B fragment discovery through chemoproteomics screening and high-throughput optimisation” (Communications Chemistry, 2025):
Values without a mark were called inactive.

How the values were obtained:
Experiment in all cases: log2 ratio of Biotin-Ahx-Ub-VS probe labelling (fragment/DMSO); higher = less target engagement (more negative = stronger competition), active = hit call of the paper (q ≤ 0.05, log2 ratio ≤ -1)
Details in all cases: compound concentration: 200 uM; treatment time: 3 h
[1] = molecular target: T1, USP19 (UniProt O94966)
T1 sequence (whole entry): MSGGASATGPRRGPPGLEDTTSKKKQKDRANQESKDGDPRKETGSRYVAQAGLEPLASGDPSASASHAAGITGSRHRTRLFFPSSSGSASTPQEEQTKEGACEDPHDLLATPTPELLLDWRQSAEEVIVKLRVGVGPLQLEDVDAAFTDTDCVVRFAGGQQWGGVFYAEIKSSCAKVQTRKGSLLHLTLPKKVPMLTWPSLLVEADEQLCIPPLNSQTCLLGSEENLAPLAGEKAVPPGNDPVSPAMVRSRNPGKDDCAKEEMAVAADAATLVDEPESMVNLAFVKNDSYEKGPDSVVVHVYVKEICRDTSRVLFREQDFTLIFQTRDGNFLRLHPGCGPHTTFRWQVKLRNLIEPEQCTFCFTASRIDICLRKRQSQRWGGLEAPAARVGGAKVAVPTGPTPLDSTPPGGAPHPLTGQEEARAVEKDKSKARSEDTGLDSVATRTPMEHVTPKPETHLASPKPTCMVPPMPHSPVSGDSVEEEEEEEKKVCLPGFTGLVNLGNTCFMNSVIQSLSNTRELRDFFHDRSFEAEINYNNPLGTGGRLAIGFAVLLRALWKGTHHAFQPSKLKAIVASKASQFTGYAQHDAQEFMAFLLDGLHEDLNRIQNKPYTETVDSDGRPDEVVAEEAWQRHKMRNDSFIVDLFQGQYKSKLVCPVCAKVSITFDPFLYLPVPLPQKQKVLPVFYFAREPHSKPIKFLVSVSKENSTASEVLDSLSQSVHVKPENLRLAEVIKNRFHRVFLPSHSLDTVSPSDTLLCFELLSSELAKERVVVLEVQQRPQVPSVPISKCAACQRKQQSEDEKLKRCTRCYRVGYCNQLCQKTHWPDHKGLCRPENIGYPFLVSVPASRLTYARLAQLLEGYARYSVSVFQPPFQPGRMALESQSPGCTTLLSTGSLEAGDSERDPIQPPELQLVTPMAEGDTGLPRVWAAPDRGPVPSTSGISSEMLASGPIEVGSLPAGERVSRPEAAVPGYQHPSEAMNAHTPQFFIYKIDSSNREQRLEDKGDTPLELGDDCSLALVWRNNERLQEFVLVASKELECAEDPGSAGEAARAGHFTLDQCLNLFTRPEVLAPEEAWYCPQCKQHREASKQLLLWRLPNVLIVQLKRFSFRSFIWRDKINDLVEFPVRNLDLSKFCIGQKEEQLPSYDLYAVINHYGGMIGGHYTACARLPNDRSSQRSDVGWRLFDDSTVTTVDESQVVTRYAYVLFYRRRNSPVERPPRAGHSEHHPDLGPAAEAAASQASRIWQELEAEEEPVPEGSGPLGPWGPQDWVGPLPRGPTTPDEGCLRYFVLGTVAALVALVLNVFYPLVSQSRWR
Method in brief: (§1)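 Average log2 ratios of fragment over vehicle were obtained by unpaired t-test from global-median-normalised Spectronaut label-free quantities. Proteins with ≥2 unique peptides were included. HEK293T lysate (495 µg per sample) was treated in triplicate with fragment at 200 µM or vehicle for 3 h, then with Biotin-Ahx-Ub-VS at 0.5 µM final for 1 h, and labelled DUBs were NeutrAvidin-enriched and run by diaPASEF LC-MS/MS.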

[2] = molecular target: USP24 (UniProt Q9UPU5)
Method in brief: as §1

[3] = molecular target: T2, USP25 (UniProt Q9UHP3)
T2 sequence (whole entry): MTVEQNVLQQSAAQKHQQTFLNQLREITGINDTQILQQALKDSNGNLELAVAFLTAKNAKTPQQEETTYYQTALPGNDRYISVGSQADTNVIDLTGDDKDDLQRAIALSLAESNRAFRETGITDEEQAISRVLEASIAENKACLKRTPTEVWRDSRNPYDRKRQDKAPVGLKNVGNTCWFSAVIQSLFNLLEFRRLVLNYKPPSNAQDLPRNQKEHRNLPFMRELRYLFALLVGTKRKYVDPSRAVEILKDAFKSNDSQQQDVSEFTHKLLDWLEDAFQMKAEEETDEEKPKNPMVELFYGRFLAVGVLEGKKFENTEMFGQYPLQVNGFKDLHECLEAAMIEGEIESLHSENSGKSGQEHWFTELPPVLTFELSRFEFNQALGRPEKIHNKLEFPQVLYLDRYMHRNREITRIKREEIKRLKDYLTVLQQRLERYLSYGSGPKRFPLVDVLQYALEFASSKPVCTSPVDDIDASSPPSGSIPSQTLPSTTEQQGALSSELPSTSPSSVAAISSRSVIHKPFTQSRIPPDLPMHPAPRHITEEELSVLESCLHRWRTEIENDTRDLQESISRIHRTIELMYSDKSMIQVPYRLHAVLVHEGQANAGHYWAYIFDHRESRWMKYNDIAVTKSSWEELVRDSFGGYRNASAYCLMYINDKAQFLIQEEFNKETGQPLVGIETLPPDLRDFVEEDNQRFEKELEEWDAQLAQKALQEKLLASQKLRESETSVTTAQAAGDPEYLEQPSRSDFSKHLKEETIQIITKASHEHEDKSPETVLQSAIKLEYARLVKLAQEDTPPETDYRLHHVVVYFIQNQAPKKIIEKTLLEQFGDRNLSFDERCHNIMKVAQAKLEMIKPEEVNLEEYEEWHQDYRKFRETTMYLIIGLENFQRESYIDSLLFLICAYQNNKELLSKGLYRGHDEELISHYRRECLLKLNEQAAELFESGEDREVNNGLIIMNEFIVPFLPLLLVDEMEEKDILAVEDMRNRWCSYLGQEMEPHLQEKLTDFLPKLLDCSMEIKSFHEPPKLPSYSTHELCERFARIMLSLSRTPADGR
Method in brief: as §1

[4] = molecular target: T3, USP28 (UniProt Q96RU2)
T3 sequence (whole entry): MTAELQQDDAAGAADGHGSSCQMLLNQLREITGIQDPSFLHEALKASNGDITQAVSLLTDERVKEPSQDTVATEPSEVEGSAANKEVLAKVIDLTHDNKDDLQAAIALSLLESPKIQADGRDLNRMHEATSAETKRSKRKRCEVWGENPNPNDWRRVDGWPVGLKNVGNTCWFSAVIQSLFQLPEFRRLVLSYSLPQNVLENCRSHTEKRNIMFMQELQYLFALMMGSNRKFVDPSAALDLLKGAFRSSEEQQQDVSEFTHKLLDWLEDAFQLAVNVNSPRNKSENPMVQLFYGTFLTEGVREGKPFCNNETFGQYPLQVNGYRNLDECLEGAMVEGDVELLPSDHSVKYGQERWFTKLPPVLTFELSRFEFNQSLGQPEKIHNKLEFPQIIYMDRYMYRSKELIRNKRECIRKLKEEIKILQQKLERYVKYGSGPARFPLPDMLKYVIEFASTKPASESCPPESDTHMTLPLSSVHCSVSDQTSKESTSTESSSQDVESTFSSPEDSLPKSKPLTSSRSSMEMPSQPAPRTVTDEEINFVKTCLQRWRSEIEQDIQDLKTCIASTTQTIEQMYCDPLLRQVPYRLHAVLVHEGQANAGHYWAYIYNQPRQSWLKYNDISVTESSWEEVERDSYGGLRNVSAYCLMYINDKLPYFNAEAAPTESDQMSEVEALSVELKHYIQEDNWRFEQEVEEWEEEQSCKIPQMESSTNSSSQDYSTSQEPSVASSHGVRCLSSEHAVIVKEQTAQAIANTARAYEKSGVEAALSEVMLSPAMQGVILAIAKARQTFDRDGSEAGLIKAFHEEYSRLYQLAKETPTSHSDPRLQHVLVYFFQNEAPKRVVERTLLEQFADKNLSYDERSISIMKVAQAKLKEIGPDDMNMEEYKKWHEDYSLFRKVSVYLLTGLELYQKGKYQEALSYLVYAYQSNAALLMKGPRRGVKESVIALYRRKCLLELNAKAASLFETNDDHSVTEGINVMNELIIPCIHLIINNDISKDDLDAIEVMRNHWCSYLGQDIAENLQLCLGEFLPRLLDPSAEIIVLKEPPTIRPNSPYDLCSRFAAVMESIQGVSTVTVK
Method in brief: as §1

Chain of USP24 (Q9UPU5 whole entry): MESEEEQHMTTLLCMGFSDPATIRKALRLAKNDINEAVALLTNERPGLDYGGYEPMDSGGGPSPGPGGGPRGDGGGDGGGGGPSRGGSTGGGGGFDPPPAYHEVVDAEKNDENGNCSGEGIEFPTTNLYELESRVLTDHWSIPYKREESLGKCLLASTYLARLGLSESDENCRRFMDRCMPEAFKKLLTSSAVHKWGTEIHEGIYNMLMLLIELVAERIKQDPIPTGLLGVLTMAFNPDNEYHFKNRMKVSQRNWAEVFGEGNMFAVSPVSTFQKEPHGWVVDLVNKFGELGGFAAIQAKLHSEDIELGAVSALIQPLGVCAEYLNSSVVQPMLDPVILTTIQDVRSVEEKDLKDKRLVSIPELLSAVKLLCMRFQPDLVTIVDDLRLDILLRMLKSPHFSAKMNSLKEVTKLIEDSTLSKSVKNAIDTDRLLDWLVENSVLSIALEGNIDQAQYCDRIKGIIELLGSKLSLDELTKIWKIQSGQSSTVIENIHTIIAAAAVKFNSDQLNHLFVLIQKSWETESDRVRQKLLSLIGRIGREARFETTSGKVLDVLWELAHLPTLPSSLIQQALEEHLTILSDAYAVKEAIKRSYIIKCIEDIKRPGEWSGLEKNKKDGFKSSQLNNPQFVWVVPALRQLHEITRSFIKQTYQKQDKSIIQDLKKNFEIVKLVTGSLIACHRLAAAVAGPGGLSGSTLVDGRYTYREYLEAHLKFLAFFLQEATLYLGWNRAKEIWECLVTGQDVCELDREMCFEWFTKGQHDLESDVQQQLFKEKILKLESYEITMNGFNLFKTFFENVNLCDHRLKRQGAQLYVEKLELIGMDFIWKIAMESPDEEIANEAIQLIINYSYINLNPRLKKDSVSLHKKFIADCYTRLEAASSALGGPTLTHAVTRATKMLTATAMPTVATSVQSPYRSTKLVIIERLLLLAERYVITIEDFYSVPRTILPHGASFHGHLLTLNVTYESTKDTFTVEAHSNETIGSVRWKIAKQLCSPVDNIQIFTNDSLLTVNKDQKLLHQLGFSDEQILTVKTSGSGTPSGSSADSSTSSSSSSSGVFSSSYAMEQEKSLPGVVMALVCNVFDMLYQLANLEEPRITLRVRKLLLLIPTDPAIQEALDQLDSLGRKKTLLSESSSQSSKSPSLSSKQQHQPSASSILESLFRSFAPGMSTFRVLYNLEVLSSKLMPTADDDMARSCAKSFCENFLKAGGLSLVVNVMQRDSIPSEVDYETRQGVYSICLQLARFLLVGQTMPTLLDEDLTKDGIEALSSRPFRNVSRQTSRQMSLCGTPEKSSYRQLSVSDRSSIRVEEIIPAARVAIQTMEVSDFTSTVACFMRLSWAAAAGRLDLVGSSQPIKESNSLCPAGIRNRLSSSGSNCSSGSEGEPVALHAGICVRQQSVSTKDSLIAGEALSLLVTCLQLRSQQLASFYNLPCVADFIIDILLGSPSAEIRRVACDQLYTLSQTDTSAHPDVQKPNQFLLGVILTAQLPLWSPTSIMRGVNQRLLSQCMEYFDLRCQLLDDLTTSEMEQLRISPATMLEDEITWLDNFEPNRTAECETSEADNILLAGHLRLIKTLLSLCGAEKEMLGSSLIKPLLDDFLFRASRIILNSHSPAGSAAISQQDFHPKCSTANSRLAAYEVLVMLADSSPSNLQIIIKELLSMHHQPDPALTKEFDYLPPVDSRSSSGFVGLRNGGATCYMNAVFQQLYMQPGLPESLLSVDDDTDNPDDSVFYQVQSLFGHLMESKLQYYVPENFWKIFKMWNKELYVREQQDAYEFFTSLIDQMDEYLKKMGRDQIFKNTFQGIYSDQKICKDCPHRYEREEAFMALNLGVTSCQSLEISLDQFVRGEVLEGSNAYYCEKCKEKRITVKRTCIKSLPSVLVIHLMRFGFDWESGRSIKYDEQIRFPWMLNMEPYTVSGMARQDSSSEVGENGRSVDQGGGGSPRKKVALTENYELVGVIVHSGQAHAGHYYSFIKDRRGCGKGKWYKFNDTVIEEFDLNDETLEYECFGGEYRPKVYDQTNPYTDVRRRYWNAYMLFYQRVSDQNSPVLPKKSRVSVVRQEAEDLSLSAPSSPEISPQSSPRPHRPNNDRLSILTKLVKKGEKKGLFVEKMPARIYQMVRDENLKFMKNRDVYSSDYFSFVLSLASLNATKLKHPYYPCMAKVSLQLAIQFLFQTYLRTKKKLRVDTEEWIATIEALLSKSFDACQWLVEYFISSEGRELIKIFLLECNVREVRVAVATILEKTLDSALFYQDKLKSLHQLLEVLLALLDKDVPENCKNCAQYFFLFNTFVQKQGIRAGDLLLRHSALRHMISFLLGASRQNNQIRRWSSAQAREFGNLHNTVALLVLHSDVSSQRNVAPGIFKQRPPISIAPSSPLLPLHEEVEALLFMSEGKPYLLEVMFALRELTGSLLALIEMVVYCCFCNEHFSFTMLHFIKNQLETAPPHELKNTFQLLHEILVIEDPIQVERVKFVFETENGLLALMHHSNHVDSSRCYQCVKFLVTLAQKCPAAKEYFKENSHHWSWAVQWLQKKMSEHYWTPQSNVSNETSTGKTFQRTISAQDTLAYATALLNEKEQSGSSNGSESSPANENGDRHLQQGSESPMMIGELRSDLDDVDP

Compound: Cc1conc1C1CN(C(=O)CCl)C1
- log2 ratio of Biotin-Ahx-Ub-VS probe labelling [1]: -1.19 (active)
- log2 ratio of Biotin-Ahx-Ub-VS probe labelling [2]: -1.11 (active)
- log2 ratio of Biotin-Ahx-Ub-VS probe labelling [3]: -0.81
- log2 ratio of Biotin-Ahx-Ub-VS probe labelling [4]: -1.16 (active)
